Screening results deposited in PubChem BioAssay by several laboratories.
Mtb UGM inh: M. tuberculosis UGM enzyme inhibitors, primary screen, biochemical, fluorescence polarization, single point; purified UGM, fluorescence polarization probe displacement; inhibition, % at 10 µM; hit rate 0.06% among 320,000; UDP-galactopyranose mutase (Mycobacterium tuberculosis (strain ATCC 25618 / H37Rv)), …; in the data active = inhibition above about 10%, passing the limit was not always enough
RecA splice inh: Mtb RecA intein splicing inhibitors, primary screen, biochemical, fluorescence, HTS. Protein RecA (Mycobacterium tuberculosis (strain ATCC 25618 / H37Rv)), P9WHJ3. cell-free RecA intein splicing. inhibition, % (no concentration beside the values). hit rate 0.75% among 290,000; in the data active = inhibition above about 30%;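 also: 0% = vehicle wells and 100% = reference inhibitor control wells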
FadD28 binding: inhibitors of FadD28 bisubstrate probe binding, primary screen, biochemical, fluorescence polarization, single point; inhibition, % at 12.5 µM; AID 588549, 2011; Mycobacterium tuberculosis FadD28 fatty-acid-AMP ligase; hit rate 0.22% among 360,000; in the data active = inhibition above about 8.5%, passing the limit was not always enough
Mtb hypoxia rep: PubChem AID 1159583; M. tuberculosis hypoxia-regulated fluorescent reporter, fluorescence; fluorescence inhibition, % (test concentration not listed); hit rate 0.1% among 300,000; in the data active = fluorescence inhibition mostly above about 23%, no sharp cut-off; inactive = mostly below about 17%
Rv3671c inh: Rv3671c serine protease inhibitors, primary screen, biochemical, fluorescence polarization, M. tuberculosis H37Rv. P9WHR9. inhibition, % at 5.96 µM. hit rate 0.048% among 320,000; in the data active = inhibition above about 38%;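 also: extracellular domain of Rv3671c used as enzyme; 0% = enzyme with DMSO and 100% = no enzyme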
* = called active by the depositor; x = not tested or not shown. The list is not random: actives were taken first. Their share in the collection is about 0.92%.

SMILES | Mtb UGM inh | RecA splice inh | FadD28 binding | Mtb hypoxia rep | Rv3671c inh
CCOC(=O)C1CCCCC12C(C#N)=C(N)Oc1n[nH]c(C)c12 (stereo not given) | -2.1 | 22.8 | -2.7 | 2.5 | -2.6
CCN=c1scc(-c2ccco2)n1/N=C/c1ccc(OC)c(O)c1 | -0.9 | 2.8 | 9.4* | x | 7.7
NS(=O)(=O)c1ccc(Nc2nc(-c3ccc(O)cc3O)cs2)cc1 | 2.6 | x | 40.4* | 7.8 | -2.8
Cc1ccc(S(=O)(=O)Oc2cccc(/C=N/Nc3ccc(C(=O)O)cc3)c2)cc1 | -0.2 | 1.1 | 30.1* | x | 6.9
COc1ccccc1Oc1cc(C#N)c(C#N)cc1-n1nnc2ccccc21 | -0.7 | 41.8* | -0.9 | 1.3 | 3.9
Cc1nn(-c2ccccc2)c(Cl)c1C=NNS(=O)(=O)c1ccc(Br)cc1 | x | x | x | 8.0 | x
CC(C)(C)c1ccc(NC(=O)Nc2ccc(OCC(=O)N3CCOCC3)cc2)cc1 | -0.6 | 2.2 | 24.6* | 13.9 | 3.8
COc1ccc(C2CC(=O)Oc3c(C(C)C)ccc(C)c32)cc1 (stereo not given) | x | x | 8.8* | -0.5 | x
O=C(NCc1ccc(F)cc1)C(Cc1ccccc1)NS(=O)(=O)c1cccs1 (stereo not given) | 4.3 | -2.2 | 24.6* | 11.1 | -5.1
Oc1ccc(/C=N/N(Cc2ccccc2)c2ccccc2)c(O)c1O | x | 17.6 | 15.6* | x | x
O=C(O)c1cc(N/N=C/c2ccc(-c3ccccc3)cc2)ccc1Cl | -1.1 | 3.4 | 19.1* | x | x
CC1Nc2ncnc(N3CCc4ccccc4C3)c2N(Cc2ccc(Cl)cc2)C1=O (stereo not given) | -1.9 | 31.6* | -5.2 | -1.8 | -18.5
O=C(NCc1ccccc1)c1cccc(COc2cc(Cl)ccc2Cl)c1 | -0.9 | -0.4 | -0.9 | 4.8 | -0.1
O=C(NC1CC1)c1cccc(Nc2ccc(-c3ccc4c(c3)OCCO4)nn2)c1 | 7.8 | -2.6 | -1.7 | 1.6 | -4.2
Cc1[nH]n(-c2ncc(-c3ccccc3)s2)c(=O)c1C(c1ccc(Cl)cc1)C(C#N)C#N (stereo not given) | -1.1 | 8.9 | 8.6* | 3.5 | 9.6
O=C1c2ccccc2C(=O)c2c1ccc(C(=O)N1CCCCC1)c2NCCO | -2.4 | -1.5 | -1.4 | x | 2.8
O=C(CSCc1ccc(Cl)cc1)Nc1ccccc1C(=O)N1CCOCC1 | 0.8 | 1.6 | 0.6 | 2.7 | -2.3
COc1ccc(N2C(=O)c3cccc4c(N(C)CCO)ccc(c34)C2=O)cc1 | 20.9* | -11.2 | 1.1 | 2.4 | x
O=C(O)c1cccc2c1C(=O)c1ccccc1C2=O | 0.4 | -3.2 | 1.5 | -12.0 | -7.9
O=C(O)c1ccc(N/N=C/c2ccc(-c3ccccc3)cc2)cc1 | x | 14.2 | 18.5* | x | x
O=C(O)c1ccccc1NS(=O)(=O)c1ccc(NNC(=S)Nc2ccc(OC(F)F)cc2)c([N+](=O)[O-])c1 | x | 14.7 | 55.4* | 9.1 | x
Cc1ccc(S(=O)(=O)N2CCCCC2)cc1NC(=O)CSc1ncnc2ccccc12 | x | 2.6 | 1.2 | -5.6 | -6.3
COc1cc(/C=C2\SC(=S)N(NC(=O)c3ccncc3)C2=O)ccc1O | -25.5 | -3.7 | -6.4 | 1.2 | -79.0
COc1ccc(C(=O)NCC(=O)N2CCN(C(=O)c3ccco3)CC2)cc1[N+](=O)[O-] | 10.9* | x | 0.4 | 0.0 | -2.4
CC(C)(OC1OC(CO)C(O)C(O)C1O)C1Oc2ccc3ccc(=O)oc3c2C1O (stereo not given) | x | x | x | 17.8 | x
SMILES | Mtb UGM inh | RecA splice inh | FadD28 binding | Mtb hypoxia rep | Rv3671c inh
COc1ccc(C(=O)NCC2CCCO2)cc1S(=O)(=O)N1CCCc2ccccc21 (stereo not given) | 0.9 | 1.5 | 0.5 | -7.2 | 3.8
Cn1c(NC(=O)C=Cc2c(F)cccc2Cl)cc(=O)n(C)c1=O | x | x | x | -1.7 | x
NC(=NN=Cc1ccc(-c2ccc(O)c(C(=O)O)c2)o1)N[N+](=O)[O-] | x | x | x | 4.6 | x
CCc1ccc(OCC(=O)c2c(O)c3ccccc3oc2=O)cc1 | -2.9 | -1.2 | -2.0 | -3.3 | 8.9
Cc1cc(=O)[nH]c(NN=Cc2ccc(-c3ccc(F)cc3)o2)n1 | x | x | x | -4.4 | x
COc1ccc(C(=O)NCc2ccc(C)cc2)cc1S(=O)(=O)N1CCCc2ccccc21 | 2.4 | -1.7 | 9.9* | 8.9 | -19.7
Cc1ccc(F)c(NC(=O)/C(C#N)=C(\O)c2ccc(C(C)(C)C)cc2)c1 | -4.6 | 23.4 | 29.3* | 2.0 | -5.5
COc1cc(/C=C2\SC(=S)N(NC(=O)c3ccc(O)c(OC)c3)C2=O)ccc1O | -5.4 | -1.5 | 16.3* | x | -137.5
CCCCCc1cc(=O)oc2c(C(CCN3CCCC(C)C3)c3cc(OC)c(OC)c(OC)c3)c(OC)cc(OC)c12 (stereo not given) | -1.6 | 29.4 | -9.4 | 10.3 | -3.7
